Bioassay records (PubChem BioAssay)
An excerpt weighted towards active compounds, which were near 21% of everything screened.
Shiga inhibitor = A qHTS for Small Molecule Inhibitors of Shiga Toxin; Vero cells, Shiga toxin protein synthesis inhibition reporter; inhibition, % at 38.7 µM; 290,000 tested, 9.2% active; AID 2315, 2010; in the data active = inhibition mostly above about 28%, no sharp cut-off; inactive = mostly below about 43%; also: 0% is about no effect
Pf growth 48h = Primary qHTS for delayed death inhibitors of the malarial parasite plastid, 48 hour incubation; P. falciparum luciferase growth in erythrocytes, 48 h; 310,000 tested, 5.9% active; AID 504832, 2011; Potency, µM (top dose mostly 28.7 µM), inactives show at the top dose activity change, negative = inhibition, usual class: inhibitors; also: potency is read from the fitted curve at half-maximal effect; % is scaled to controls: 0 for no effect and ±100 for the full control effect
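Read-out is firefly luciferase luminescence from an integrated reporter in P. falciparum, so falling signal marks reduced parasite growth. Infected erythrocytes were at 2% hematocrit and 0.1% parasitemia (final) in Albumax-supplemented RPMI 1640.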
Pf growth 96h = Primary qHTS for delayed death inhibitors of the malarial parasite plastid, 96 hour incubation; P. falciparum luciferase reporter growth, 96 h; Potency, µM (highest dose often 28.7 µM), for the others: at the top dose activity change, negative = inhibition, most hits filed as inhibitors; 320,000 tested, 6.9% active; also: potency is read from the fitted curve at half-maximal effect; % is scaled to controls: 0 for no effect and ±100 for the full control effect
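Luminescence readout: decreased luciferase signal marks inhibited growth of reporter-expressing P. falciparum in infected red cells (2% hematocrit, 0.05% parasitemia final), exposed to compound two generations (96 h, 37 C, 5% CO2).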
Cycloheximide cs = Cycloheximide Counterscreen for Small Molecule Inhibitors of Shiga Toxin; 300,000 tested, 12% active; max response, %; AID 2314, 2010; cell reporter, cycloheximide protein synthesis inhibition counterscreen; in the data active = max response mostly above about 13%, no sharp cut-off; inactive = mostly below about 14%; also: read at 38.3 µM for the half of the compounds with a filed dose; 0% is about no effect
Numbers without * were called inactive; i = inactive; ? = inconclusive; . = not tested or not shown; [ ] = remark or other dose. Unless noted, calls follow the shape of the dose curve; as a rule, active = well fitted inhibition curve with a large enough effect; inconclusive = small, poorly fitted or top-dose-only effect, or another doubt; inactive = no such curve, though single readings can be large or run the other way.

SMILES | Shiga inhibitor | Pf growth 48h | Pf growth 96h | Cycloheximide cs
COc1ccccc1OCCNC(=O)C1CC(=O)N(Cc2ccc(C)cc2)C1 (stereo not drawn) | . | ? | -7% | .
O=C(Nc1ccncc1)c1cc(S(=O)(=O)N2CCN(c3ccccc3)CC2)ccc1Cl | . | 12µM* | ? | .
NC(=O)c1ccccc1OCC(=O)c1ccc(Cl)cc1 | 17 | 4.1µM* | 0% | 2
CC(NC(=O)Cc1cc(F)cc(F)c1)C(=O)NC(C(=O)OC(C)(C)C)c1ccccc1 (stereo not drawn) | -8 | . | . | 1
CCOC(=O)c1cccc(COC(=O)c2cccc(-c3nnc(-c4ccccc4)o3)c2)c1 | 78* | 121% | 5% | 46*
CC1CCCCN1C(=O)CCc1nnc(Cc2c[nH]c3ccccc23)o1 (stereo not drawn) | 8 | -1% | ? | 7
CCCn1c(SCC(=O)N2c3ccccc3Sc3ccccc32)nc2ccccc21 | -10 | 13µM* | 3.7µM* | -2
C[C@@H]1CCC[C@H](C)N1 | . | 11%[12.8 µM] | 0%[12.8 µM] | .
Cc1cc(C)n2c(Nc3ccc4c(c3)OCCO4)c(-c3ccc(C)o3)nc2n1 | 28 | . | 5.9µM* | 14
Cc1cc(C)nc(Oc2ccc(Br)cc2Br)n1 | 77* | 40% | -11% | 25*
O=C(COc1ccccc1)Nc1cc(C(F)(F)F)ccc1N1CCCC1 | -19 | ? | -6% | -6
CNNC(=S)Nc1cccc(SC)c1 | 13 | ? | ? | 10
COc1cccc2sc(NC(=O)c3ccc(Br)s3)nc12 | 72 | . | 22% | 32*
O=C(Nc1ccc2c(c1)C(=O)OC2)c1ccccc1Cl | 23 | 4% | 32% | 26*
CCCCC(=O)NC(c1ccc(C(C)C)cc1)c1ccc2cccnc2c1O (stereo not drawn) | -3 | 1.7µM* | 17% | -3
CC1CCN(Cc2nnnn2-c2cccc([N+](=O)[O-])c2)CC1 | -4 | ? | ? | 7
COc1ccc(Oc2coc3cc(OC(=O)c4cccs4)ccc3c2=O)cc1 | -5 | 54% | 4.1µM* | 7
CCCCNCCCOc1ccc(C)cc1Br | 16 | ? | 2.3µM* | 2
CC(=O)c1c(N2CCN(C)CC2)[nH]c(-c2ccccc2)nc1=S | -15 | 1.7µM* | 116% | -3
Clc1ccccc1-c1nnc(-c2ccc3c(c2)OCO3)o1 | 93* | i | ? | 29*
Cc1cc(/C=C2\C(=O)NC(=S)N(C)C2=O)c(C)n1C1CCCCC1 | 21 | 1% | -17% | 13*
COC(=O)N/N=C/c1ccc(-c2ccccc2Cl)o1 | 41* | 3% | 32% | 41*
O=C(c1ccc(Br)cc1)N1CCC2(CC1)NCCc1[nH]cnc12 | 20 | 1% | 23% | 1
O=C(NC1CCCCC1)C(c1ccccc1)N1CCc2ccccc21 (stereo not drawn) | 16 | . | 12µM* | -2
CCNC(=S)N1CCN(S(=O)(=O)c2ccccc2C(F)(F)F)CC1 | 57 | 0% | -14% | 15
SMILES | Shiga inhibitor | Pf growth 48h | Pf growth 96h | Cycloheximide cs
O=S(=O)(c1cccc(COc2c(Cl)cccc2Cl)c1)N1CCOCC1 | . | 3% | ? | .
Cc1ccc2c(c1)c(N=NC(N)=O)c(O)n2C | 15 | 17% | 0% | 1
CC(=O)N1CCN(C2=NC(=O)C(=C3CCCCC3)S2)CC1 | 19* | ? | -19% | 15
COc1cc(C(=O)N(C)CCOc2ccc(C)cc2)ccc1OC1CCN(C(C)=O)CC1 | 24 | -19% | 6% | 38
CCC(=O)N1N=C(c2cccs2)CC1c1ccc(OC)cc1 (stereo not drawn) | 5 | -22% | ? | 1
COc1cc(-c2nnc3sc(Cc4ccccc4)nn23)cc(OC)c1OC | -15 | ? | 6.6µM* | -2
CCc1ccc(CNC(=O)CCc2nnc(Cc3cccc(C(F)(F)F)c3)o2)nc1 | 11 | 0% | -6% | 0
CC(C)C[C@@]12C(=O)N(c3cccc(F)c3)C(=O)N1[C@H](c1ccc(Br)cc1)[C@@H]1C(=O)N(C(C)(C)C)C(=O)[C@@H]12 | . | 13µM* | 5.2µM* | .
N/C(=N\OC(=O)c1cc([N+](=O)[O-])ccc1Cl)c1ccccn1 | 58* | 45% | -23% | 23*
Cc1ccc(Nc2nc(N)c([N+](=O)[O-])c(NCCO)n2)cc1 | 24 | ? | ? | 13*
CCO[C@@H]1OC(C(=O)NCc2nc3ccccc3[nH]2)=C[C@H](c2ccc(C(F)(F)F)cc2)[C@H]1CCCO | -17 | ? | 12µM* | 1
CCN(c1ccccc1)S(=O)(=O)c1ccc(OC)c(NC(=O)CNCCc2ccccc2)c1 | 36 | 12µM* | ? | 25*
O=C(COc1ncnc2ccccc12)Nc1ccc(Cl)c([N+](=O)[O-])c1 | -6 | 24% | 18% | 1
O=C1CC2(CCN(C(=O)C(=O)c3c[nH]c4ccccc34)CC2)Oc2ccccc21 | -6 | ? | ? | -3
COc1ccc(NC(=O)COC(=O)c2c3c(nc4ccccc24)CCCC3)cc1Cl | 20 | 12µM* | . | 11
COc1ccc(-c2nc(C(F)(F)F)c(OC)o2)cc1OC | -15 | 9% | 0% | -4
Cc1ccc(S(=O)(=O)N2CCN(c3ccccc3)CC2)cc1C(N)=O | -4 | -19%[5.75 µM] | 13µM* | -5
CC(=O)c1c(C)[nH]c(C(=O)OCC(=O)N2CCN(S(=O)(=O)c3ccc(C)cc3)CC2)c1C | . | ? | 13µM* | .
CCSC1=C(C#N)C(c2cccc(O)c2)CC(=O)N1 (stereo not drawn) | -8 | . | -28% | 0
CCOc1ccc(C2c3c(oc4ccccc4c3=O)C(=O)N2CCCN2CCOCC2)cc1OCC (stereo not drawn) | -10 | . | 19% | -6
COc1cccc(NC(=O)N(CCCN2CCOCC2)C(C)c2cc3ccccc3o2)c1 (stereo not drawn) | -3 | . | 12µM* | -3
Cc1cc(NC(=O)c2cc(-c3cccnc3)nc3c(C)c(C)ccc23)no1 | -4 | 2.9µM* | 13% | -3
Cc1cc(C)nc(N2CCC(CNC(=O)CCc3ccccc3)CC2)n1 | 10 | ? | 10µM* | 5
Cc1ccc(C2/C(=C(\O)c3ccc4c(c3)OCCO4)C(=O)C(=O)N2CCCN(C)C)o1 (stereo not drawn) | 28 | 31% | 136% | 19*
CCCCC(=O)N1CCN(c2nc(-c3ccc(F)cc3)cs2)CC1 | 10 | 9% | ? | 7
N#C/C(=C\c1ccc(-c2ccccc2[N+](=O)[O-])o1)C(N)=O | 4 | ? | 3% | -1
Cc1cccc2sc(NC(=O)c3ccc(Cl)s3)nc12 | -2 | . | 13µM* | 16
CC[C@H](C)[C@H](NC(=O)[C@H](CC(=O)O)NC(=O)[C@H](CC(C)C)NC(=O)[C@H](Cc1cnc[nH]1)NC(=O)[C@H](C)NC(=O)[C@H](Cc1ccccc1)NC(=O)[C@H](Cc1ccc(O)cc1)NC(=O)[C@@H](NC(=O)[C@H](C)NC(=O)[C@H](CCC(=O)O)NC(=O)[C@H](CCC(=O)O)NC(=O)[C@H](CC(=O)O)NC(=O)CCC(=O)O)C(C)C)C(=O)N[C@H](C(=O)N[C@@H](Cc1c[nH]c2ccccc12)C(=O)O)[C@@H](C)CC | -8 | . | . | -2
C=CCn1c(=N)n(CC(=O)c2ccc(Br)cc2)c2ccccc21 | . | ? | 7% | 1
Cc1ccc(C)c(-c2cc(C(=O)Nc3cccnc3)c3ccccc3n2)c1 | -8 | 12µM* | 2.1µM* | 0
